Data reported in PubChem BioAssay (EPA / NIEHS).
The source made the active and inactive calls. The calls were made as follows: active = hit-call score of the fitted dose curve at least 0.9, where 1 is the maximum; inactive = score below 0.9.

Read-out: sulfotransferase 2A1 (SULT2A1), SULT2A1 (gene 6822)
Test: LTEA_HepaRG_SULT2A1: Life Technologies and Expression Analysis (LTEA) Assay for sulfotransferase 2A1 (SULT2A1) using HepaRG (AID 2283531)
Details: mRNA level, 48 h; actives raise or lower the signal
Experimental: LTEA_HepaRG is a cell based, multiplexed-readout assay that uses HepaRG, a human liver cell line, with measurements taken at 48 hours after chemical dosing on a 96-well plate.LTEA_HepaRG_SULT2A1 is one of 102 assay component(s) measured in the LTEA HepaRG cell culture assay. It is a marker of NR mediated transport.Data from the assay component LTEA_HepaRG_SULT2A1 was analyzed into 1 endpoint. This assay endpoint, LTEA_HepaRG_SULT2A1, was analyzed with bidirectional fitting relative to DMSO as the negative control and baseline of activity. Using a type of inducible reporter, measures of mRNA induction for gain or loss-of-signal activity can be used to understand regulation of transcription factor activity. To generalize the intended target to other relatable targets, this assay endpoint is annotated to the transferase intended target family, where the subfamily is sulfotransferase.
A total of 1060 chemcials from the ToxCast library were tested in eight-point concentration-response experiments. Cell culture and cytotoxicity assays were conducted at Thermo Fisher Scientific's Custom Services facility (Madison, WI). A single lot of human HepaRG cells (Thermo Fisher Scientific, Frederick, MD) was used for the cell culture experiments. 96-well format collagen type I coated plates of human HepaRG cells were prepared using established methods. Briefly, cryopreserved HepaRG cells were thawed, plated at a density of approximately 100,000 cells/well in HepaRG Thaw, Plate, and General Purpose media (HPRG770, Thermo Fisher Scientific), and incubated for 48 hours. 0.5% DMSO was selected as vehicle control to balance the requisite need of DMSO in HepaRG cultures to maintain differentiation (for example, baseline metabolism, proportions of hepatocytes vs. cholangiocytes), while enabling further hepatic receptor pathway activation (for example, PXR and CAR) in response to chemical exposure. 48 hours after plating, the culture medium was replaced with HepaRG Serum-Free Incudtion Media. Cells were exposed to each test chemical in duplicate and maintained in CO2 incubators for another 48 hours. Chemical plates were thawed to room temperature and 200x concentrations of treatment groups were prepared. 8-point conentration-reponse curves were made with the highest exposure at 100 uM, followed by half-log dilutions, all in 0.5% DMSO. Each test plate contained variouse controls, induction positive controls (1mM phenobarbital), cytotoxicity positive controls ([…] aflatoxin B1), vehicle controls (0.5% DMSO), and total lysis controls (0.5% DMSO). Cell morphology images were taken using an Essen IncuCyte FLR automated microscope, with six 96-well plates imaged in about 24 minutes. Images were captured and exported and JPEG files. Spent culture media was transfered to black-well plates for the LDH assay, and remaining media was sorted at -80 C for later use. Cells were treated with RLT buffer and frozen until shipped for gene expression analysis. Total RNA was isolated from the cell suspension in 75 uL of Buffer RLT (Qiagen, Germantown, MD 20874) by Quintiles/Expression Analysis (Durham, NC) using a custom isolation procedure. Total RNA from each plate well was transferred to a preamplification plate. Fluidigm's 96.96 Dynamic ArrayTM (Fluidigm, Amsterdam, the Netherlands) technology was used for gene expression analyses by quantitative reverse transcription polymerase chain reaction (qRT-PCR, performed by Quintiles/Expression Analysis, Durham, NC)89. Standard TaqManTM Assays (Applied Biosystems/ThermoFisher Scientific, Foster City, CA) were used to assess the expression of 93 genes selected based on their selectivity and sensitivity to important hepatic receptors known to be modulated by environmental chemicals; importance in human hepatocyte functionality; and hepatotoxicity. […]

Row | SMILES | outcome | AC50
1 | CC(C1CC1)C(O)(Cn1cncn1)c1ccc(Cl)cc1 (stereo not given) | inactive | 
2 | COP(=O)(OC)C(O)C(Cl)(Cl)Cl (stereo not given) | inactive | 
3 | O=c1ccc(=O)[nH][nH]1 | inactive | 
4 | CCC(CC)Nc1c([N+](=O)[O-])cc(C)c(C)c1[N+](=O)[O-] | inactive | 
5 | Cc1cc(C2CC2)nc(Nc2ccccc2)n1 | inactive | 
6 | CCOP(=S)(OCC)Oc1cc(C)nc(C(C)C)n1 | inactive | 
7 | CC[C@H](C)[C@H]1O[C@]2(C=C[C@@H]1C)C[C@@H]1C[C@@H](C/C=C(\C)[C@@H](O[C@H]3C[C@H](OC)[C@@H](O[C@H]4C[C@H](OC)[C@@H](NC)[C@H](C)O4)[C@H](C)O3)[C@@H](C)/C=C/C=C3\CO[C@@H]4[C@H](O)C(C)=C[C@@H](C(=O)O1)[C@]34O)O2 |  | 26.3 µM (active)
8 | CCOP(=O)(SC(C)CC)N1CCSC1=O (stereo not given) | inactive | 
9 | CN(C)NC(=O)CCC(=O)O | inactive | 
10 | CCCSP(=O)(OCC)SCCC | inactive | 
11 | Nc1nc(N)nc(NC2CC2)n1 | inactive | 
12 | COc1cc(OC)nc(Sc2cccc(Cl)c2C(=O)O)n1 | inactive | 
13 | CC(COc1ccc(Oc2ccccc2)cc1)Oc1ccccn1 (stereo not given) | inactive | 
14 | C#CCC1=C(C)C(OC(=O)C2C(C=C(C)C)C2(C)C)CC1=O (stereo not given) | inactive | 
15 | CNC(=O)ON=C(SC)C(=O)N(C)C | inactive | 
16 | CN(C)C(=O)Nc1cccc(C(F)(F)F)c1 | inactive | 
17 | CCOP(=S)(OCC)SCCSCC | inactive | 
18 | CCCSP(=O)(OCC)Oc1ccc(Br)cc1Cl (stereo not given) | inactive | 
19 | N#CSCSC#N | inactive | 
20 | CCc1cccc(C)c1N(C(=O)CCl)C(C)COC (stereo not given) | inactive | 

Row | SMILES | outcome | AC50
21 | C[N+]1(C)CCCCC1 | inactive | 
22 | CC(C)N(C(=O)SCC(Cl)=C(Cl)Cl)C(C)C | inactive | 
23 | CON=C(C(=O)OC)c1ccccc1CON=C(C)c1cccc(C(F)(F)F)c1 | inactive | 
24 | CCCCOC(=O)c1ccccc1C(=O)O | inactive | 
25 | CC(C)[C@H](C(=O)O[C@H](C#N)c1cccc(Oc2ccccc2)c1)c1ccc(Cl)cc1 | inactive | 
26 | CCNc1nc(Cl)nc(NC(C)(C)C#N)n1 | inactive | 
27 | CSc1nnc(C(C)(C)C)c(=O)n1N | inactive | 
28 | CCC(=NOC/C=C/Cl)C1=C(O)CC(C2CCOCC2)CC1=O (stereo not given) | inactive | 
29 | CCOP(=S)(OCC)Oc1ccc([N+](=O)[O-])cc1 | inactive | 
30 | C[Si](Cn1cncn1)(c1ccc(F)cc1)c1ccc(F)cc1 |  | 73.5 µM (active)
31 | S=C1NCCN1 | inactive | 
32 | CCC(=O)Nc1ccc(Cl)c(Cl)c1 | inactive | 
33 | FC(F)C(F)(F)OCC(Cn1cncn1)c1ccc(Cl)cc1Cl (stereo not given) |  | 53.8 µM (active)
34 | CCOC(=O)COc1cc(-c2nn(C)c(OC(F)F)c2Cl)c(F)cc1Cl | inactive | 
35 | CSC1=N[C@@](C)(c2ccccc2)C(=O)N1Nc1ccccc1 |  | 34.9 µM (active)
36 | CC(C)=CC1C(C(=O)OCN2C(=O)C3=C(CCCC3)C2=O)C1(C)C (stereo not given) | inactive | 
37 | CC(Oc1cccc(Cl)c1)C(=O)O (stereo not given) | inactive | 
38 | CCCCN(CC)c1c([N+](=O)[O-])cc(C(F)(F)F)cc1[N+](=O)[O-] | inactive | 
39 | CCCCOC(=O)[C@@H](C)Oc1ccc(Oc2ccc(C#N)cc2F)cc1 | inactive | 
40 | Cc1ccn2nc(S(=O)(=O)Nc3c(F)cccc3F)nc2n1 | inactive | 
